Hits are enriched below; roughly 14% of the tested compounds scored in any of these assays.
Shiga inhibitor – inhibitors of Shiga toxin in Vero cells; Vero cells, Shiga toxin protein synthesis inhibition reporter; inhibition, % at 38.7 µM; actives 9.2% (n = 290,000); in the data active = inhibition mostly above about 28%, no sharp cut-off; inactive = mostly below about 43%; also: 0% is about no effect
Giardia FBPA inh – blocks Giardia fructose-bisphosphate aldolase activity; A8B2U2; purified Giardia FBPA; Potency, µM (top dose mostly 59.6 µM), without a hit: at the top dose activity, negative = inhibition, hits mostly inhibitors; actives 0.71% (n = 290,000); AID 2451; also: potency is read from the fitted curve at half-maximal effect; % is scaled to controls: 0 for no effect and ±100 for the full control effect; nearly all actives have a fitted effect of over 55% in size
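Giardia FBPA (40 nM reagent) was preincubated 10 min at RT with compound (up to 57.5 uM final), then substrate plus GAPDH/TPI/NAD/arsenate coupling system with diaphorase/resazurin was added; resorufin fluorescence (525/598 nm) was read after 20 min.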
NS1 function inh – blocks influenza NS1 protein function; actives 0.4% (n = 270,000); Potency, µM (series often up to 46.1 µM), for inactives: at the highest dose activity, positive = more growth; calls by dose curve; also: potency is read from the fitted curve at half-maximal effect; actives are rising curves; nearly all actives have a fitted effect of over 50% in size
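Read-out: OD600 growth recovery of NS1-expressing budding yeast. Cells grown overnight at 30C in -URA glucose medium, washed, resuspended and diluted 1:100 in 2% galactose assay medium, pH 6.0. Same strain lacking NS1 served as positive control.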
LmPK inhibitor – LmPK (Leishmania mexicana) enzyme inhibition | purified LmPK, Kinase-Glo ATP luminescence, 1 h | Potency, µM (series often up to 57.5 µM), inactives show at the top dose activity change, negative = inhibition, usual class: inhibitors | actives 0.37% (n = 290,000) | AID 1721; also: potency is read from the fitted curve at half-maximal effect; % is scaled to controls: 0 for no effect and ±100 for the full control effect
Target sequence (Q27686 whole entry, looked up): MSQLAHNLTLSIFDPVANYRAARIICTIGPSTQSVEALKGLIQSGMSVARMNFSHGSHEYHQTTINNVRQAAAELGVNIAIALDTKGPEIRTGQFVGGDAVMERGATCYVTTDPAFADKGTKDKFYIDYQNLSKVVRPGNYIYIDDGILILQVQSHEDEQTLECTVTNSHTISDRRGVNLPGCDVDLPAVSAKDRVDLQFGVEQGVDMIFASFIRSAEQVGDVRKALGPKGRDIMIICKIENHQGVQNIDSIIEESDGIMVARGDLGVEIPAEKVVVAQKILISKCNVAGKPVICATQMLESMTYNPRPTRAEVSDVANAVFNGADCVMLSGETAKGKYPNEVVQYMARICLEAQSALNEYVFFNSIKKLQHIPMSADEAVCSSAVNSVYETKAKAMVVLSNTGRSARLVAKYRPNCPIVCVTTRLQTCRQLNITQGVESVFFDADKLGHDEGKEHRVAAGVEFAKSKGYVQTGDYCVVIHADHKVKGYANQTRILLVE
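Screened at intermediate enzyme activity to detect both inhibitors and activators: LmPK at 0.1 nM, with a 0.5 nM enzyme column as activation reference. PEP 0.5 mM, ADP 0.1 mM; ATP detected by luminescence after 1 h.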
CHX counter – affects cycloheximide protein synthesis inhibition readout, counter-screen; cell reporter, cycloheximide protein synthesis inhibition counterscreen; max response, %; actives 12% (n = 300,000); in the data active = max response mostly above about 13%, no sharp cut-off; inactive = mostly below about 14%; also: read at 38.3 µM for the half of the compounds with a filed dose; 0% is about no effect
Numbers without * were called inactive; ? = inconclusive; . = not tested or not shown; + = active, no number; [ ] = dose if it differs, or a comment. Unless noted, calls follow the shape of the dose curve; as a rule, active = well fitted curve in the direction sought with a large enough effect; inconclusive = small, poorly fitted or top-dose-only effect, or another doubt; inactive = no such curve, though single readings can be large; an effect the other way counts as inactive or inconclusive.

SMILES	Shiga inhibitor	Giardia FBPA inh	NS1 function inh	LmPK inhibitor	CHX counter
Oc1ccc2ccccc2c1C=Nc1cc(C(F)(F)F)ccc1N1CCCC1	51*	?	0%	5%	14
C=C1C(=O)O[C@@H]2C[C@@H](C)[C@@H]3C=CC(=O)[C@@]3(C)[C@@H](O)[C@H]12	-17	5%	?	-3%	-10
Cc1csc(NC(=O)c2ccc[nH]c2=O)n1	.	-12%	12%	-16%	36*
O=C(NCC1CCCO1)c1cccs1 (stereo not given)	-9	5%	-1%	2%	-3
O=C(NN=C1CCCCCC1)c1cc2ccccc2cc1O	18	20%	7%	1%	8
Cc1ccc(Nc2nnc(SCC(=O)NCCN3C(=O)CSC3=O)s2)cc1	31	-8%	-1%	-12%	13*
CCN(CC)CCN(C(=O)c1cc2c(ccc3ccccc32)oc1=O)c1nc2cc3c(cc2s1)OCCO3	11	-16%	-7%	5%	21*
COc1cccc(CNC(=O)CCC2CCCN(C(=O)c3ccccc3N(C)C)C2)c1 (stereo not given)	6	.	8%	0%	8
c1ccc(CSC2=NNC(c3ccccn3)S2)cc1 (stereo not given)	32	2%	13%	4%	33*
N#Cc1ccsc1NC(=O)CN(Cc1ccccc1)Cc1ccccc1	13	-5%	0%	3%	15
Oc1c(C=Nc2cccnc2)sc2ccccc12	95*	-14%	-19%	-8%	50*
O=C(Nc1ccc2oc(-c3ccccc3F)nc2c1)c1ccccc1F	48*	-3%	-22%	-3%	30*
O=C(CSc1ncccn1)NCc1ccc2c(c1)OCO2	25*	-1%	-2%	-1%	31
CC(=O)Nc1ccc(OCC(O)Cn2nc(C)c(C)c2C)cc1 (stereo not given)	-7	2%	5%	0%	-5
O=C(CNC(=O)c1ccccc1)N/N=C/c1cccs1	30	2%	1%	2%	-1
Cc1ccc(NC(=O)c2sc3nc(CCl)[nH]c(=O)c3c2C)c(C)c1	59*	-10%	.	0%	29
Cc1occc1C(=O)N/N=C/c1c(O)ccc2ccccc12	90*	9%	-1%	1%	36*
O=C(Nc1cccnc1)Nc1cccc(F)c1	21	8%	5%	0%	18*
CCOc1ccc(N2C(=O)CC(Sc3nc(C)cc(C)n3)C2=O)cc1 (stereo not given)	-2	3%	-7%	-2%	6
Cc1ccc2nc(NC(=O)CS(=O)(=O)Cc3ccccc3)sc2c1	23	1%	-3%	8%	4
O=C(NCCc1ccccc1F)C1CCC(=O)N(Cc2ccccc2F)C1 (stereo not given)	25*	.	8%	-8%	18*
Nc1nc2ccc(OC(F)(F)F)cc2s1	67*	-2%	-42%	.	59*
N#CCc1nn2c(-c3ccccc3)ccnc2c1C#N	-6	-6%	?	-3%	-2
O=C(c1ccc(F)cc1)C1CCN(C(=O)c2ccccc2F)CC1	2	-11%	-11%	-5%	1
Cc1cc(C)c(OCC(=O)Nc2ccc3c(c2)OCO3)cc1C	16	1%	2%	1%	21*
SMILES	Shiga inhibitor	Giardia FBPA inh	NS1 function inh	LmPK inhibitor	CHX counter
CCCCC(=O)Nc1ccc(C(=O)NNC(=O)c2ccc(C)c(Br)c2)cc1	-2	3%	8%	1%	1
COc1ccc(NC(=O)c2c(C)nn(-c3ccccc3)c2Cl)cc1	.	6%	-13%	6%	16*
O=c1n(-c2ccccc2)c(=O)n2n1CC[C@H]1/C(=N\OC[C@@H](O)COCc3ccco3)[C@H]3O[C@@H]3[C@@H](O)[C@@H]12	.	-1%[12.9 µM]	.	.	.
CCCN1C(=O)S/C(=C\c2ccc(N3CCOCC3)cc2C)C1=O	64*	11%	5µM*	6%	34*
COc1ccc(CNCc2cn(-c3cccc(F)c3)nc2-c2ccc(C)o2)cc1	15	-2%	2%	5%	11*
CCCCNc1ncnc2c1cnn2-c1ccccc1	92*	-15%	-99%	-7%	61*
CCCc1cc(C(=O)Nc2cccc(Cl)c2C)no1	66*	10%	-19%	-4%	52*
CCN(CC(=O)NCc1ccc(Cl)cc1)C(=O)c1cc(OC)cc(OC)c1	-7	14%	-7%	1%	-1
O=C(CN1CCC(C(=O)c2ccc3c(c2)OCCO3)CC1)Nc1ccccc1C(F)(F)F	-4	-4%	-20%	-1%	-4
CCCCC/C=C\C/C=C\C/C=C\C=C\[C@@H](O)CCCC(=O)O	.	0%	.	.	.
O=C(NCc1nnc(SCC(=O)N2CCOCC2)o1)c1c(F)cccc1F	-15	-1%	5%	-3%	-2
Cn1cc(/C=C2/SC(=O)N(c3ccccc3)C2=O)c2ccccc21	43	2%	15%	-3%	25*
COc1ccc(C(C)=O)cc1COc1cccc2cccnc12	.	-8%	-35%	1%	-4
Cc1cc2ccccn2c1C(=O)c1ccncc1	-7	3%	-9%	-3%	-2
O/N=C/Cc1[nH]c2ccccc2c1-c1ccccc1	-6	1%	-1%	-4%	4
CC(=O)c1sc2nc(-c3ccccc3)cc(C)c2c1N	-12	13%	1%	6%	-2
O=C(CCCOc1ccccc1)Nc1cccc([N+](=O)[O-])c1	82*	4%	0%	-4%	21*
Cc1nnc(SCC(=O)NC2CCCC2)n1C(C)C	-38	.	6%	-7%	20*
CC(C)Oc1ccc(C2NC(=O)c3ccccc3O2)cc1 (stereo not given)	10	14%	3%	-6%	1
COC(=O)[C@@]1(Cc2ccc(OC)cc2)[C@H]2c3cc(C(=O)N(C)C)n(Cc4ccccc4)c3C[C@H]2CN1C(=O)c1ccccc1	.	-4%	.	.	.
O=C(c1cn(CC2CCCCC2)nn1)N1CCN(c2ccc(F)cc2)CC1	49*	.	-22%	2%	30*
CC(C)NS(=O)(=O)c1ccc(CCC(=O)NCc2ccncc2)cc1	-14	-15%	5%	-5%	-2
O=C(NCc1ccco1)Nc1ccc2nsnc2c1	42	?	1%	-1%	30*
O=C(/C=C/c1ccc2ccccc2n1)c1cc(Br)ccc1O	80*	-22%	9%	0%	43*
Cc1ccc(NC(=O)CCCn2c(=S)[nH]c3ccsc3c2=O)cc1C	-10	15%	20%	6%	-4
Fc1ccc(NC(=S)N2CCCc3ccccc32)cc1	51*	-33%	-17%	2%	10
Cc1ccc(S(=O)(=O)N(C)CC(=O)N2CC(C)OC(C)C2)cc1 (stereo not given)	10	.	22%	-6%	1
COc1ccc(NC(=O)C2CCCO2)c(OC)c1 (stereo not given)	19	10%	7%	1%	1
